JMJD2E inh: blocks human JMJD2E demethylase activity. B2RXH2. JMJD2E catalytic domain, FDH-coupled NADH fluorescence (FDH is formaldehyde dehydrogenase). Potency, µM (top dose mostly 57.1 µM), most hits filed as inhibitors. 1.6% of 230,000 active. AID 2147; further: nearly all actives have a fitted effect of over 50% in size
HPGD inh: HPGD (human) dehydrogenase inhibition | Potency, µM, most hits filed as inhibitors | purified HPGD, NADH fluorescence kinetic, PGE2 substrate | AID 894 | 4.3% of 150,000 active
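NADH formation kinetics: reaction with 30 uM PGE2 and 1 mM NAD+ (final), 20 nM enzyme, Tris-HCl pH 8 with Tween 20, after 15 min compound preincubation at room temperature. Fluorescence change, last versus first of five reads.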
PNC inhibitor: perinucleolar compartment assembly inhibition; PC3M PTB-GFP, PNC prevalence imaging, 16 h; stronger effect = lower value; 3.1% of 140,000 active; activity change (PNC), negative = inhibition, % at 10 µM;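 active means readout at or below -70, meaning at least 70% loss of cells showing the perinucleolar compartment, a nuclear body marking cancer cells; inconclusive means readout between -30 and a set limit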
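Read-out is percentage of cells bearing a perinucleolar compartment, from automated 20x imaging of fixed, Hoechst-stained PC3M PTB-GFP cells. Cells were seeded 4 h, then exposed 16 h to compound (23 nl of library stock) in duplicate plates.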
ALDH1A1 block: blocks purified human ALDH1A1 activity. Purified ALDH1A1, NADH fluorescence, propionaldehyde substrate. P00352. AID 1030. 7.3% of 220,000 active. Potency, µM (top dose mostly 75.3 µM), usual class: inhibitors
Target sequence (P00352 whole entry, looked up): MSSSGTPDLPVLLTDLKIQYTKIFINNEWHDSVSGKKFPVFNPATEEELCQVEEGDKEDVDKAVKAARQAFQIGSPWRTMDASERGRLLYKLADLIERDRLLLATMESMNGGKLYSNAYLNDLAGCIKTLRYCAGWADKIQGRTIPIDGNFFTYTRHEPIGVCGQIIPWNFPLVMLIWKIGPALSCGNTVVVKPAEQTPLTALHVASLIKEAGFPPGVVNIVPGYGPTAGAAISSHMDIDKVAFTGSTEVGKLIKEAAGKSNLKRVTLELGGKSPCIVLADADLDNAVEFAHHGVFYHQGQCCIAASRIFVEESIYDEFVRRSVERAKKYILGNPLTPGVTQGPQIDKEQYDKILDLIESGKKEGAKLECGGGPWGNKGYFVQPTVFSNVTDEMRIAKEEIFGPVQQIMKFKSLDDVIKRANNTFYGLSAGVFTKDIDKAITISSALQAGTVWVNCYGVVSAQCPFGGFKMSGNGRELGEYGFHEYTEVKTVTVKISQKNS
Numbers stand for hits; . = inactive; ? = inconclusive; / = no result given; [ ] = remark or other dose. Sampled rows, rich in hits. Any-hit rate of the full collection: about 11%. Unless noted, the call rests on the fitted dose curve; in most records, active means well fitted inhibition curve with a large enough effect (not every such curve was filed as active); inconclusive means small, poorly fitted or top-dose-only effect, or another doubt; inactive means no such curve, though single readings can be large or run the other way.

SMILES	JMJD2E inh	HPGD inh	PNC inhibitor	ALDH1A1 block
O=C(NC1CCN(C(=O)c2cccs2)CC1)c1ccccc1	.	/	/	/
O=C(c1ccc(Cl)c([N+](=O)[O-])c1)N1CCN(c2ccccn2)CC1	.	.	.	10µM
COc1ccccc1NS(=O)(=O)c1cccc(-n2c(O)c(C=Nc3ccccc3C(=O)O)c3ccccc3c2=O)c1	.	/	/	/
COC(=O)c1c(C)oc(C)c1S(=O)(=O)NC(c1ccccc1)c1ccccc1	.	/	/	/
Cc1ccc(NC(=O)c2ccc(S(=O)(=O)N3CCC(C)CC3)cc2)cc1	.	.	?	.
S=c1[nH]nc(CSCCOc2ccccc2)o1	.	/	/	20µM
CC(C)Cc1nc2ccccc2[nH]1	.	/	/	/
COc1ccc(Cn2nnc3c(=O)[nH]c(C(=O)NCCc4ccc(F)cc4)nc32)cc1OC	.	3.2µM	.	.
COc1ccc(NC(=S)N(CCCN2CCOCC2)Cc2cn(C)c3ccccc23)cc1	.	.	?	0.56µM
COc1c2c(c3c(c1CCC(=O)O)OC(C)(C)C=C3)OC(C)(C)C=C2	/	.	/	.[13.5 µM]
CCCS(=O)(=O)NCCc1cc2cc(C)c(C)cc2[nH]c1=O	?	.	-100	.
CC[C@@H]1OC(=O)[C@@H](C)[C@H](O[C@H]2C[C@@](C)(OC)[C@@H](O)[C@H](C)O2)C(C)[C@H](O[C@H]2O[C@@H](C)C[C@@H](N(C)C)[C@@H]2O)[C@@](C)(O)C[C@H](C)C(=O)[C@@H](C)[C@H](O)[C@@]1(C)O (some centres undefined)	.	.	/	.
CCc1[nH]nc2c1C(c1cccc(OC(=O)N3CCOCC3)c1)C(C#N)=C(N)O2 (centres undefined)	.	.	?	?
CO/N=C\Cc1oc(=O)c(NC(=O)c2ccccc2)cc1C(=O)OC	?	.	.	22.4µM
O=C(CSc1nc2ccccc2[nH]1)N1CCN(c2ccc(F)cc2)CC1	.	.	.	25µM
CCCOc1ccc([N+](=O)[O-])cc1C1NC(=S)NC(c2ccccc2)=C1C(=O)OCC (centres undefined)	.	.	.	?
CN(CC(=O)NCCC1=CCCCC1)S(=O)(=O)c1ccc2c(c1)c(=O)n(C)c(=O)n2C	.	.	.	32µM
NC(=O)C(=O)N/N=C/c1cccc(C(F)(F)F)c1	.	/	/	.
CS(=O)(=O)Nc1cccc(-c2nc(N3CCNCC3)c3ccccc3n2)c1	.	.	/	.
O=C(Nc1ccccc1-c1ccccc1)C1CCCCC1	.	.	.	.
c1ccc(Cc2nn3c(-c4ccncc4)nnc3s2)cc1	.	28µM	.	22µM
COC(=O)[C@@]1(Cc2ccc(OC)cc2)[C@H]2c3cc(C(=O)N4CCCC4)n(Cc4cc(F)c(F)c(F)c4)c3C[C@H]2CN1C(=O)c1ccccc1	.	.	/	.
O=C(N1CCCC1)C(F)(F)Oc1ccc(F)cc1	.	/	/	.
COC(=O)Cn1cccc1C(=O)c1ccccc1	.	.	?	.
O=C(Nc1ccccc1)c1nnsc1S(=O)c1ccc(Cl)cc1 (centres undefined)	.	7.9µM	.	1.8µM
SMILES	JMJD2E inh	HPGD inh	PNC inhibitor	ALDH1A1 block
COc1ccc(NC(=O)CN2CCN(CC(=O)Nc3ccc4c(c3)OCO4)CC2)cc1	.	.	?	6.3µM
O=C(Cc1ccccc1)Nc1nc2ccccc2[nH]1	.	.	.	18µM
O=C(c1cn(-c2ccccc2)nc1-c1ccc(Br)cc1)N1CCOCC1	.	.	-114	.
O=C(O)c1oc(C(=O)O)c(C(=O)O)c1C(=O)O	/	.	/	.[13.5 µM]
O=C(Nc1ccc(Cl)cc1)c1cccs1	.	.	.	.
COc1ccc(OC)c(N(CC(=O)Nc2cccnc2)S(=O)(=O)c2ccc(OC)c(OC)c2)c1	.	16µM	-109	.
COc1[nH]c2ccc(F)cc2c1C(=O)OCC1CCN(CCNS(C)(=O)=O)CC1	.	.	/	.
COc1ccc(C(=O)CSc2nc3[nH]ncc3c(=O)[nH]2)cc1	.	/	/	.
CN1CCN(S(=O)(=O)c2ccc(NC(=S)NC(=O)C(C)(C)C)cc2)CC1	.	/	/	32µM
CCOc1ccc(C(=O)c2cccs2)cc1	.	16µM	.	.
CCC(CC(C)(C)O)C(=O)NNC(=S)Nc1ccccc1 (centres undefined)	.	/	/	25µM
O=C(Oc1ccc(-c2csnn2)cc1)c1cccs1	.	/	/	.
N[C@H](CC(=O)O)C(=O)O	.	.	/	.
O=C(Nc1ccon1)c1ccc(N2CCCCC2)c([N+](=O)[O-])c1	.	/	/	13µM
Cc1cc(C(=O)OCC(=O)c2ccc(Cl)c([N+](=O)[O-])c2)c2cccc(C)c2n1	.	.	.	13µM
COc1ccc(N(C(=O)c2ccccc2C)S(=O)(=O)c2cccs2)cc1	.	.	-97	11µM
CCOc1ccc2c(c1)nc(SCC(=O)c1ccc(Br)s1)n2C	.	?	.	18µM
O=C(O)CCCC(=O)N1CCN(c2cccc(Cl)c2)CC1	?	.	-99	?
ON=C1CCCCC1	/	.	/	.
O=C(/C=C\c1ccccc1OC(=O)c1ccccc1F)c1cc2ccccc2o1	.	28µM	?	.
Cc1nc(-c2ccc3c(c2)OCCCO3)cs1	.	/	/	25.1µM
CSc1ccccc1C(=O)NCC1CCCO1 (centres undefined)	.	16µM	.	.
CCOC(=O)c1c(NC(=O)CSc2n[nH]c(-c3ccco3)n2)sc(C)c1C	.	16µM	.	.
COc1ccc(NC(=O)CSc2nnc(NC(C)=O)s2)c([N+](=O)[O-])c1	?	/	/	.
CCCOc1ccc(CSc2nnc(CCC)n2N)cc1	.	.	.	.
SMILES	JMJD2E inh	HPGD inh	PNC inhibitor	ALDH1A1 block
COC(=O)c1ccc(NC(=O)Cn2c(-c3nonc3N)nc3ccccc32)cc1	.	/	/	.
CN(Cc1cccc(Cl)c1Cl)c1ccc(S(=O)(=O)N2CCCCC2)cc1[N+](=O)[O-]	.	.	.	?
Cc1ccccc1NS(=O)(=O)c1ccc(Cl)cc1	.	/	/	?
O=C(O)Cn1cccc1C(=O)c1ccccc1	.	.	?	14µM
N=C(N)c1ccc2cc(OC(=O)c3ccc(N=C(N)N)cc3)ccc2c1	/	/	/	22.4µM
O=C(O)c1cccc(NC2=C(Cl)C(=O)c3ccccc3C2=O)c1	.	/	/	32µM
COC(=O)c1ccc(NC(=O)c2ccccc2-c2ccccc2C(=O)O)cc1	.	/	/	.
Cc1ccccc1-n1c(C)nnc1SCC(=O)N1CCc2ccccc2C1	.	.	-106.6	.
O=C(c1ccco1)N1CCN(C(=O)c2cccs2)CC1	.	.	.	.
Cc1ccc(C(=O)CCNc2cccc(Br)c2)o1	.	.	.	?
CSc1nc(=S)n(Cc2ccccc2)c(C)c1C(C)=O	.	?	.	?
COC(=O)C1=C(C)N(CCc2c[nH]c3ccccc23)C(=O)/C1=C\N(C)C	.	/	/	13µM
CCOc1ncccc1C(=O)Nc1cccc(-c2nnc3n2CCCCC3)c1	.	/	/	.
CC(C)(C)c1nnc2cccc(Cl)n12	.	/	/	.
O=C(COc1ccc(Cl)cc1)N(Cc1ccccc1)c1nc(-c2ccccc2)cs1	.	.	.	.

Bioassay records deposited in PubChem by National Center for Advancing Translational Sciences (NCATS).
